From PMC12864922, “TDP-43 directly inhibits mRNA accumulation in neurites through modulation of mRNA stability”
In all, about 9,900 sequences were measured (“r (bound/input frequency ratio)”: median about 0.7, highest 2% from about 6.5 on). Shown is part of a subset that was picked to be rich in the highest values.

B1: ENSMUSG00000004113.302|Cacna1b (ssRNA)
RNA: GGGAGUUCUACAGUCCGACGAUCGCUUCGAUAUCCGCAUGCUAUCCUUGGUGUGGUCUCUCUGUUUUGAAACUUCUGAUGACUUCUUGGUGGCUUGUUGUCUUCUACCCCAUGUUUCUCACAGGAUCUGUGUGUGUGUGUGUGUGUGUGUGUGUGUGUGUGUGUGUGUGUGUUAGCAUGUGUGUAUUAGCGUGUGUGAGUGUGUGAGCAUGCACGAGUCAUAGGAGAUGCAGGUGUAUGUGUGUGGUGUGCAUAUGUGUAUGUGUGUGUGUGUGUGUGUGUGUGUAGGUGUGUUCAGCAAGUGCUCUUGCGGUCGCACUAGUGUGGAAUUCUCGGGUGUCAAGG
B2: ENSMUSG00000004113.303|Cacna1b (ssRNA)
RNA: GGGAGUUCUACAGUCCGACGAUCGCUUCGAUAUCCGCAUGCUAGUGUGGUCUCUCUGUUUUGAAACUUCUGAUGACUUCUUGGUGGCUUGUUGUCUUCUACCCCAUGUUUCUCACAGGAUCUGUGUGUGUGUGUGUGUGUGUGUGUGUGUGUGUGUGUGUGUGUGUUAGCAUGUGUGUAUUAGCGUGUGUGAGUGUGUGAGCAUGCACGAGUCAUAGGAGAUGCAGGUGUAUGUGUGUGGUGUGCAUAUGUGUAUGUGUGUGUGUGUGUGUGUGUGUGUAGGUGUGUUCAGCAAGUGGCUAUUCUCUUGCGGUCGCACUAGUGUGGAAUUCUCGGGUGUCAAGG
B3: ENSMUSG00000004113.290|Cacna1b (ssRNA)
RNA: GGGAGUUCUACAGUCCGACGAUCGCUUCGAUAUCCGCAUGCUACAGGAAGGUGUUCAGUGUGCACAGAUAGCUGGGAGGCCACGAGAGAAAGGUUGCACACAGACAGGCAGGCACUCCUUGGUGUGGUCUCUCUGUUUUGAAACUUCUGAUGACUUCUUGGUGGCUUGUUGUCUUCUACCCCAUGUUUCUCACAGGAUCUGUGUGUGUGUGUGUGUGUGUGUGUGUGUGUGUGUGUGUGUGUGUUAGCAUGUGUGUAUUAGCGUGUGUGAGUGUGUGAGCAUGCACGAGUCAUAGGAGAUGCACUCUUGCGGUCGCACUAGUGUGGAAUUCUCGGGUGUCAAGG
B4: ENSMUSG00000004113.305|Cacna1b (ssRNA)
RNA: GGGAGUUCUACAGUCCGACGAUCGCUUCGAUAUCCGCAUGCUAUGUUUUGAAACUUCUGAUGACUUCUUGGUGGCUUGUUGUCUUCUACCCCAUGUUUCUCACAGGAUCUGUGUGUGUGUGUGUGUGUGUGUGUGUGUGUGUGUGUGUGUGUGUUAGCAUGUGUGUAUUAGCGUGUGUGAGUGUGUGAGCAUGCACGAGUCAUAGGAGAUGCAGGUGUAUGUGUGUGGUGUGCAUAUGUGUAUGUGUGUGUGUGUGUGUGUGUGUGUAGGUGUGUUCAGCAAGUGGCUAUUGUCAACCAUAGGCUCUUGCGGUCGCACUAGUGUGGAAUUCUCGGGUGUCAAGG
B5: ENSMUSG00000004113.294|Cacna1b (ssRNA)
RNA: GGGAGUUCUACAGUCCGACGAUCGCUUCGAUAUCCGCAUGCUAAUAGCUGGGAGGCCACGAGAGAAAGGUUGCACACAGACAGGCAGGCACUCCUUGGUGUGGUCUCUCUGUUUUGAAACUUCUGAUGACUUCUUGGUGGCUUGUUGUCUUCUACCCCAUGUUUCUCACAGGAUCUGUGUGUGUGUGUGUGUGUGUGUGUGUGUGUGUGUGUGUGUGUGUUAGCAUGUGUGUAUUAGCGUGUGUGAGUGUGUGAGCAUGCACGAGUCAUAGGAGAUGCAGGUGUAUGUGUGUGGUGUGCAUAUCUCUUGCGGUCGCACUAGUGUGGAAUUCUCGGGUGUCAAGG
B6: ENSMUSG00000004113.295|Cacna1b (ssRNA)
RNA: GGGAGUUCUACAGUCCGACGAUCGCUUCGAUAUCCGCAUGCUAGGGAGGCCACGAGAGAAAGGUUGCACACAGACAGGCAGGCACUCCUUGGUGUGGUCUCUCUGUUUUGAAACUUCUGAUGACUUCUUGGUGGCUUGUUGUCUUCUACCCCAUGUUUCUCACAGGAUCUGUGUGUGUGUGUGUGUGUGUGUGUGUGUGUGUGUGUGUGUGUGUUAGCAUGUGUGUAUUAGCGUGUGUGAGUGUGUGAGCAUGCACGAGUCAUAGGAGAUGCAGGUGUAUGUGUGUGGUGUGCAUAUGUGUAUCUCUUGCGGUCGCACUAGUGUGGAAUUCUCGGGUGUCAAGG
B7: ENSMUSG00000004113.293|Cacna1b (ssRNA)
RNA: GGGAGUUCUACAGUCCGACGAUCGCUUCGAUAUCCGCAUGCUAGCACAGAUAGCUGGGAGGCCACGAGAGAAAGGUUGCACACAGACAGGCAGGCACUCCUUGGUGUGGUCUCUCUGUUUUGAAACUUCUGAUGACUUCUUGGUGGCUUGUUGUCUUCUACCCCAUGUUUCUCACAGGAUCUGUGUGUGUGUGUGUGUGUGUGUGUGUGUGUGUGUGUGUGUGUGUUAGCAUGUGUGUAUUAGCGUGUGUGAGUGUGUGAGCAUGCACGAGUCAUAGGAGAUGCAGGUGUAUGUGUGUGGUGUCUCUUGCGGUCGCACUAGUGUGGAAUUCUCGGGUGUCAAGG
B8: ENSMUSG00000004113.291|Cacna1b (ssRNA)
RNA: GGGAGUUCUACAGUCCGACGAUCGCUUCGAUAUCCGCAUGCUAGGUGUUCAGUGUGCACAGAUAGCUGGGAGGCCACGAGAGAAAGGUUGCACACAGACAGGCAGGCACUCCUUGGUGUGGUCUCUCUGUUUUGAAACUUCUGAUGACUUCUUGGUGGCUUGUUGUCUUCUACCCCAUGUUUCUCACAGGAUCUGUGUGUGUGUGUGUGUGUGUGUGUGUGUGUGUGUGUGUGUGUGUUAGCAUGUGUGUAUUAGCGUGUGUGAGUGUGUGAGCAUGCACGAGUCAUAGGAGAUGCAGGUGUACUCUUGCGGUCGCACUAGUGUGGAAUUCUCGGGUGUCAAGG
B9: ENSMUSG00000004113.292|Cacna1b (ssRNA)
RNA: GGGAGUUCUACAGUCCGACGAUCGCUUCGAUAUCCGCAUGCUACAGUGUGCACAGAUAGCUGGGAGGCCACGAGAGAAAGGUUGCACACAGACAGGCAGGCACUCCUUGGUGUGGUCUCUCUGUUUUGAAACUUCUGAUGACUUCUUGGUGGCUUGUUGUCUUCUACCCCAUGUUUCUCACAGGAUCUGUGUGUGUGUGUGUGUGUGUGUGUGUGUGUGUGUGUGUGUGUGUUAGCAUGUGUGUAUUAGCGUGUGUGAGUGUGUGAGCAUGCACGAGUCAUAGGAGAUGCAGGUGUAUGUGUGCUCUUGCGGUCGCACUAGUGUGGAAUUCUCGGGUGUCAAGG

These binders were tested against TDP-43 (Homo sapiens, UniProt Q13148 1-414) (assay: RNA Bind-n-Seq with designed 260-mer pool; 25 mM Tris-HCl, 150 mM KCl, 3 mM MgCl2, BSA (printed 500 mg/mL), 20 units/mL SUPERase IN; pH not stated; 500 nM RNA pool, 1 h, 4 C; TDP-43 5, 50, 500 nM; high values mean tight binding). Conditions: protein: recombinant; tags: SBP (GST cleaved off with PreScission; pGEX-GST-SBP).
TDP-43, sequence (Q13148 whole entry): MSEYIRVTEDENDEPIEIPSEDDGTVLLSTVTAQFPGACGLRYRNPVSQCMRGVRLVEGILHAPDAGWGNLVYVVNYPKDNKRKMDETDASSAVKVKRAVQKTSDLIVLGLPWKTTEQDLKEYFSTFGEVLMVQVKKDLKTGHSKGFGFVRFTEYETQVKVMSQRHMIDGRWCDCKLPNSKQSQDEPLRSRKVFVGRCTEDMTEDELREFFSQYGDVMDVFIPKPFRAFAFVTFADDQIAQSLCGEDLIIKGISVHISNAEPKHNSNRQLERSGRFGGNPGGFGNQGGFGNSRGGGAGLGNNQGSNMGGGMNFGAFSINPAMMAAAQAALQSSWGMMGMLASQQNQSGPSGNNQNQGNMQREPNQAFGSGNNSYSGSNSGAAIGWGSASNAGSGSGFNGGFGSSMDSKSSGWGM
Method in brief: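 An in vitro-transcribed pool of 260-nt 3′ UTR oligos (500 nM) was incubated for 1 h at 4 °C with recombinant SBP-tagged TDP-43 at 5, 50 or 500 nM held on streptavidin beads. The buffer contained 25 mM Tris-HCl, 150 mM KCl, 3 mM MgCl2, BSA and SUPERase IN. Biotin-eluted bound RNA was sequenced, and binding, R, is each oligo's normalized read abundance in the bound sample over that in input.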

Going from B1 to B2, the binding signal falls from 8.59 R (bound/input frequency ratio) to 5.04 R (bound/input frequency ratio).

Going from B3 to B4, the binding signal falls from 5.7 R (bound/input frequency ratio) to 4.07 R (bound/input frequency ratio).

Going from B5 to B6, the binding signal falls from 6.88 R (bound/input frequency ratio) to 5.7 R (bound/input frequency ratio).

Compared with B7, B8 is lower in binding signal: 5.22 R (bound/input frequency ratio) for the first, 5.2 R (bound/input frequency ratio) for the second.

In the case of B9, the binding signal is reported as 6.93 R (bound/input frequency ratio).
